According to PubChem BioAssay (NCATS):
Inconclusive results are not listed. Calls of active or inactive are those of the source. Calls come from the whole dose curve.

Assay: Cytotoxicity counterscreen for inhibitors of SARS-CoV-2 cell entry (AID 1645845); note: nearly all actives have a fitted effect of over 50% in size
Conditions: cell viability (SARS-CoV-2 entry assay cells); series mostly up to 57.1 µM
How it was run: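 Expi293F/hACE2 cells seeded overnight; cpd pin-transferred in DMSO, 1 h preincubation, + media, 48 h 37 C 5% CO2; ATPLite 1step luminescence; normalized to cells and no cells.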
Potency is the fitted concentration of half-maximal effect.

Row | Structure (SMILES) | outcome | Potency
1 | Cn1cc(C[C@@H](N)C(=O)O)c2ccccc21 | inactive [at 11.3 µM] | –
2 | CCc1ccc(/C=C2/SC(=S)NC2=O)cc1 | – | 10 µM (active)
3 | CCN(CC)CCNC(=O)c1ccc2nc(-c3ccccc3)c(-c3ccc(CN4CCC(n5c(=O)[nH]c6ccccc65)CC4)cc3)nc2c1 | – | 5.62 µM (active)
4 | O=C1c2c(O)cc(O)cc2OC(c2ccc(O)c(O)c2)C1O (centres undefined) | – | inactive
5 | O=C(Nc1ccc(Oc2ccnc3[nH]ccc23)c(F)c1)c1cccn(-c2ccc(F)cc2)c1=O | – | inactive

Assay: Primary qHTS to identify inhibitors of SARS-CoV-2 cell entry (AID 1645846); note: nearly all actives have a fitted effect of over 45% in size
Conditions: SARS-CoV-2 pseudovirus cell entry assay, luminescence; activity change, negative = inhibition: at 57.1 µM (top of the series) unless noted; series mostly up to 57.1 µM
How it was run: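 Data are normalized to wells receiving SARS-CoV-2-S pseudoparticles and those given bald particles. Entry signal was luciferase luminescence in stable hACE2 Expi293F cells, 48 hr post-infection, after 1 hr compound pretreatment.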

Row | Structure (SMILES) | activity change, negative = inhibition | Potency
6 | Cn1cc(C[C@@H](N)C(=O)O)c2ccccc21 | -6.52% [at 11.3 µM] | –
7 | CCc1ccc(/C=C2/SC(=S)NC2=O)cc1 | – | 31.6 µM (active)
8 | N#CNC(=NCCCCCCOc1ccc(Cl)cc1)Nc1ccncc1 | -97% | –
9 | CCN(CC)CCNC(=O)c1ccc2nc(-c3ccccc3)c(-c3ccc(CN4CCC(n5c(=O)[nH]c6ccccc65)CC4)cc3)nc2c1 | – | 4.47 µM (active)
10 | CCN(CC)CCCCNc1ncc2c(n1)N(C)C(=O)N(c1c(Cl)c(OC)cc(OC)c1Cl)C2 | – | 6.31 µM (active)
11 | CC(C)C[C@H](NC(=O)CNC(=O)c1cc(Cl)ccc1Cl)B1OC(=O)CC(CC(=O)O)(C(=O)O)O1 (some centres undefined) | -99.4% | –
12 | CN1CCc2c(c3ccccc3n2Cc2ccc(C(=O)NO)cc2)C1 | -18.9% | –
13 | O=C1c2c(O)cc(O)cc2OC(c2ccc(O)c(O)c2)C1O (centres undefined) | 4.53% | –
14 | O=C(Nc1ccc(Oc2ccnc3[nH]ccc23)c(F)c1)c1cccn(-c2ccc(F)cc2)c1=O | -21.9% | –
